# Screening data: PubChem, National Center for Advancing Translational Sciences (NCATS)
# Shown are actives, neighbours in structure and some others; about 2.6% of the full set was active somewhere.
# GLP-1R agonist: activates the human GLP-1 receptor; P43220; HEK293 GLP-1R CRE-luciferase, luminescence, 4-6 h; cells express a hypersensitive GLP-1R form; Potency, µM (series often up to 45.6 µM), without a hit: at the top dose activation, hits mostly activators; 380,000 compounds, 0.007% hits; further: % of control where 0% means no effect
# Target sequence (P43220 whole entry, looked up): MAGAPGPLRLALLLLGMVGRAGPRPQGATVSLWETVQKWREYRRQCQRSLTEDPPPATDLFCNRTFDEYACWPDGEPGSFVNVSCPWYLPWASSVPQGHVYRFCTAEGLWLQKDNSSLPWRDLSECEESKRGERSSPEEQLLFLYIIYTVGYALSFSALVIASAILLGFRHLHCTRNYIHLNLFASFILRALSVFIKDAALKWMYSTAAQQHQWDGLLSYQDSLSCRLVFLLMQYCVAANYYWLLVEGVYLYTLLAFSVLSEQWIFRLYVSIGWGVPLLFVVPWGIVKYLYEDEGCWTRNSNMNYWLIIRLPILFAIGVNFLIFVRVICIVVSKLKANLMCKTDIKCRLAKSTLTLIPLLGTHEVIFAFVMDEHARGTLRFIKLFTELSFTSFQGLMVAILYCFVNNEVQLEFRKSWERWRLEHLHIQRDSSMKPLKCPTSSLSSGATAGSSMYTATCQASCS
# BRCA1 expr up: activators of BRCA1 expression; Potency, µM (top dose mostly 46.1 µM), inactives show at the highest dose activation, most hits filed as activators; MCF7-BRCA1-FFLuc reporter, luminescence, 48 h; response scale: scaled: vehicle 0%, 10 µM genistein 100%; 380,000 compounds, 1.1% hits; further: nearly all actives have a fitted effect of over 80% in size
#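 MCF7 cells carrying a BRCA1-firefly luciferase reporter (2000 cells/well, phenol-red free MEM) were attached for 2 h at 37 °C, then given compounds for 48 h. Luminescence was read 15 min after luciferase reagent; activity normalized to genistein (10 microM) and DMSO.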
# GLP1R cytotox: cytotoxicity in counter-screen for GLP-1R inverse agonists | Potency, µM (top dose mostly 38.3 µM), without a hit: top-dose activity change, negative = inhibition, usual class: inhibitors | 410,000 compounds, 0.13% hits | HEK293 cAMP-luciferase reporter cells, luminescence, 24 h;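 further: loss of luciferase light is scored as toxicity; on the % scale 0 is the no-effect control and ±100 the full control effect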
#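 MLSMR compounds, 24 hr on cells at 37 deg C/5% CO2; luminescence after luciferase reagent (12 min RT). Inhibition counted as the undesired cytotoxic outcome.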
# GLP-1R inv ag: inverse agonists of human GLP-1 receptor; P43220; HEK293 GLP-1R CRE-luciferase, luminescence, 24 h; GLP-1R form is constitutively active; Potency, µM (doses to about 38.3 µM), without a hit: at the highest dose activity change, negative = inhibition, hits mostly inhibitors; 410,000 compounds, 1.6% hits; AID 624417; further: on the % scale 0 is the no-effect control and ±100 the full control effect; nearly all actives have a fitted effect of over 55% in size
#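 HEK293 cells stably co-expressing constitutively active GLP-1R and a cAMP-responsive luciferase reporter were seeded in DMEM with 10% Nu serum, given compounds after 12 h, and incubated 24 h at 37 deg C. Luminescence was then read.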
# * marks the source's active call; other numbers are inactive results; i = inactive; ? = inconclusive; · = no result given; ! = not active in a repeat; [ ] = remark or other dose. The call rests on the fitted dose curve; in most records, active means well fitted curve in the direction sought with a large enough effect; inconclusive means small, poorly fitted or top-dose-only effect, or another doubt; inactive means no such curve, though single readings can be large; an effect the other way counts as inactive or inconclusive. Potency means the concentration at half of the fitted maximal effect.
SMILES,GLP-1R agonist,BRCA1 expr up,GLP1R cytotox,GLP-1R inv ag
Cc1cccc(Nc2nc(Nc3cccc(C)c3)nc(N3CCOCC3)n2)c1,·,·,1%,4.5µM*
CCC(=O)NCCc1sc2nc(-c3ccc(OC)cc3)nn2c1C,8%,5µM*,8%,17%
N#C[C@H]1C[C@H]2C[C@@H]2N1C(=O)[C@@H](N)C12CC3CC(CC(O)(C3)C1)C2,-4%,·,·,·
Cc1[nH]nc(-c2cccnc2)c1N=NN(C)C,-17%,-93%,10µM*,?
CCOc1ccccc1CN1CCN(CC2CC2)CC1CCO (centres undefined),5%,4%,-3%,8%
Cc1nc2ccc3nc(NC(=O)c4ccc5c(c4)OCCO5)sc3c2s1,0%,8.9µM*!,6%,44%
O=C1C2C3C=CC(O3)C2C(=O)N1Nc1ccccc1 (centres undefined),4%,-10%,-4%,8.9µM*
Cc1sc2ncn(CCn3cnc4sc(C)c(C)c4c3=O)c(=O)c2c1C,-1%,-22%,-11%,5µM*
COc1ccccc1NC(=O)CSc1nnc(-c2ccoc2C)o1,-2%,7.9µM*,-10%,10%
O=C(CSc1nnc(-c2ccc(OC(F)F)cc2)o1)N1CCOCC1,-7%,13µM*,1%,28%
O=C(Nc1nc(-c2ccc3c(c2)OCO3)cs1)C1CC1,5%,4.5µM*,2%,?
Cc1cc(C)cc(NC(=S)NC(=O)C2CC2)c1,19%,2%,?,11µM*
CCOC(=O)c1ccc(NC(=S)N(CCCN2CCCCC2)Cc2ccco2)cc1,?,-8%,?,11µM*
COc1ccc(N2CCN(C(=O)Cn3cnc4sc(C)c(S(=O)(=O)N5CCCCC5)c4c3=O)CC2)cc1,·,·,-5%,4%
CN(c1cccc(NC(=O)CN(c2ccc(F)cc2)S(C)(=O)=O)c1)S(C)(=O)=O,-1%,-1%,-2%,16%
CC1CCN(CC(=O)Nc2cccc(C(=O)Nc3cccc(C(F)(F)F)c3)c2)CC1,16%,-59%,?,3.2µM*
COc1ccc(-c2oc(NC(=O)CCl)c(C#N)c2-c2ccc(OC)cc2)cc1,-12%,-96%,?,2.2µM*
CCCOc1ccc(C(=O)N(Cc2ccc(Cl)cc2)Cc2ccco2)cc1,·,·,1%,?
CC(C)(CNC(=O)/C=C/c1ccc(F)cc1)CNC(=O)/C=C/c1ccc(F)cc1,10%,23%,-2%,6.3µM*
CN1CCCN(C(=O)c2ccc(Br)cc2)CC1,5%,-3%,3%,-13%
Cc1cccc(-n2c(SCC(=O)Nc3ccccc3C)nc3c(oc4ccccc43)c2=O)c1,·,·,1%,6%
Cc1ccc(/C=N/NC(=O)c2ccc(N(C)S(=O)(=O)c3ccccc3)cc2)cc1,9%,-1%,-18%,10µM*
COc1ccc2c(Sc3ccc(Cl)cc3)c(C(=O)N3CCC(C)CC3)[nH]c2c1,·,·,-5%,?
O=C(COc1ccc2ccccc2c1)Nc1ccc(Br)cc1C(=O)O,-1%,-15%,1%,?
O=C(NC(=S)Nc1cccc([N+](=O)[O-])c1)c1ccco1,7%,84%,-2%,35%
SMILES,GLP-1R agonist,BRCA1 expr up,GLP1R cytotox,GLP-1R inv ag
CC(C)(C)Cc1c(-c2ccccc2)nc2ccc(Cl)cn12,-6%,-2%,?,13µM*
CC(C)C(=O)Nc1ccc2nc(SCC(=O)N3CCc4ccccc43)sc2c1,·,0%,-21%,?
Nc1ccc(/C=C/c2cc(Cl)nc3ccccc23)cc1,·,-59%,·,·
O=C(Nc1ccc2c(c1)[C@@H]1C[C@@H](CC(=O)N3CCOCC3)O[C@@H](CO)[C@@H]1O2)NC1CCCC1,-4%,0%,0%,4%
Cc1cccc(N2CCN(C(=O)C3CCCN(S(=O)(=O)c4c(C)noc4C)C3)CC2)c1C (centres undefined),-4%,-29%,-9%,7.9µM*
O=C(CCSCc1ccc(Cl)cc1)N1CCN(c2ccccc2F)CC1,·,·,13%,?
O=C(CCc1nnc(CCCc2ccccc2)o1)NCCCC1CCCC1,17%,13µM*,-17%,?
COc1cccc(CC(=O)N2CCC(n3nccc3NC(=O)C3CC3)CC2)c1,0%,-18%,7%,2%
